Data published in PubChem BioAssay (NCI).
This is part of a sample that, as a whole, favours compounds with a hit. Of some 79,000 tested, about 15% had one in any assay. Unmarked numbers belong to inactive results. The source made the active and inactive calls. Rule as the data show it: active = growth inhibition above about 70%; inactive = the rest.

Key:
[1] = NCI Yeast Anticancer Drug Screen. Data for the wt1 strain (AID 149);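 also: 0% = growth of vehicle-treated wt1 cultures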; conditions: S. cerevisiae wt1 strain (SPY 50644) growth inhibition, stronger effect = higher value
Procedure, shortened: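 Growth inhibition read against vehicle controls after compound exposure of the wt1 yeast strain.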

[2] = NCI Yeast Anticancer Drug Screen. Data for the rad50EPP+ strain (AID 151);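 also: 0% = growth of vehicle-treated control cultures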; conditions: S. cerevisiae rad50 mutant strain, stronger effect = higher value
Procedure, shortened: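 Read-out is yeast growth inhibition relative to vehicle; cells used were the rad50EPP+ strain.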

[3] = NCI Yeast Anticancer Drug Screen. Data for the mgt1 strain (AID 153); conditions: S. cerevisiae mgt1 mutant growth inhibition, stronger effect = higher value
Procedure, shortened: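 Measured: inhibition of mgt1 yeast growth by compound, normalized to vehicle-treated cultures.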

[4] = NCI Yeast Anticancer Drug Screen. Data for the rad50 strain (AID 155);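 also: 0% = growth of vehicle-only cultures of the same strain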; conditions: S. cerevisiae rad50 strain growth inhibition, stronger effect = higher value
Procedure, shortened: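 Readout: growth inhibition relative to vehicle-treated cultures. Compound exposure was carried out in a genetically defined yeast strain deficient in DNA damage repair.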

[5] = NCI Yeast Anticancer Drug Screen. Data for the mec2-1 strain (AID 157); conditions: S. cerevisiae mec2-1 strain, stronger effect = higher value
Procedure, shortened: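 Using mec2-1 yeast: add compound, measure growth, express inhibition versus vehicle-treated cultures.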

[6] = NCI Yeast Anticancer Drug Screen. Data for the rad14 strain (AID 159);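 also: 0% = growth of vehicle-treated control cultures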; conditions: S. cerevisiae rad14 strain growth inhibition, stronger effect = higher value
Procedure, shortened: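 Growth inhibition vs vehicle controls; genetically altered yeast strain (DNA damage repair defect) treated with test compounds.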

[7] = NCI Yeast Anticancer Drug Screen. Data for the sgs1 mgt1 strain (AID 161);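 also: 0% = growth of cultures given vehicle only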; conditions: S. cerevisiae sgs1 mgt1 strain, stronger effect = higher value
Procedure, shortened: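 This yeast growth screen uses a strain with defined DNA-repair lesions; compound-treated growth is compared with vehicle-treated growth.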

[8] = NCI Yeast Anticancer Drug Screen. Data for the CLN2oe strain (AID 163);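 also: 0% = growth of vehicle-only control cultures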; conditions: S. cerevisiae CLN2oe strain, stronger effect = higher value
Procedure, shortened: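 Whole-cell yeast growth assay. A strain engineered for altered cell-cycle control received compound, and inhibition relative to vehicle-treated cultures was recorded.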

[9] = NCI Yeast Anticancer Drug Screen. Data for the cln2 rad14 strain (AID 165);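 also: 0% = growth equal to vehicle treated cultures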; conditions: S. cerevisiae cln2 rad14 strain, stronger effect = higher value
Procedure, shortened: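 Yeast strain cln2 rad14, bearing defects in cell cycle control and DNA repair, serves as the test system; values reflect growth inhibition compared with vehicle.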

[10] = NCI Yeast Anticancer Drug Screen. Data for the bub3 strain (AID 167); conditions: S. cerevisiae bub3 mutant strain, stronger effect = higher value
Procedure, shortened: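 Readout: yeast growth inhibition, expressed relative to vehicle-only wells. The test organism is a mutant strain from a panel with lesions in DNA repair or checkpoint genes.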

[11] = NCI Yeast Anticancer Drug Screen. Data for the wt2 strain (AID 169);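 also: 0% = growth of vehicle-treated yeast cultures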; conditions: S. cerevisiae wt2 strain growth inhibition, stronger effect = higher value
Procedure, shortened: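 Treated yeast vs. vehicle-treated yeast: growth inhibition determined.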

[12] = NCI Yeast Anticancer Drug Screen. Data for the mlh1 strain (AID 171);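 also: 0% = growth of vehicle-treated control cultures of the same strain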; conditions: S. cerevisiae mlh1 strain growth inhibition, stronger effect = higher value
Procedure, shortened: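 A yeast strain with a defined genetic lesion serves as the test organism. Cultures receive compound or vehicle, and growth is measured.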

[13] = NCI Yeast Anticancer Drug Screen. Data for the mlh1 rad18 strain (AID 175); conditions: S. cerevisiae mlh1 rad18 strain growth inhibition, stronger effect = higher value
Procedure, shortened: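 Steps: expose repair-defective yeast to compound; measure growth; express inhibition against vehicle-treated controls.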

[14] = NCI Yeast Anticancer Drug Screen. Data for the rad52 strain (AID 147);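 also: 0% = growth of vehicle-treated control cultures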; conditions: S. cerevisiae rad52 mutant growth inhibition, stronger effect = higher value
Procedure, shortened: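 Here a repair-compromised yeast strain receives each compound; its growth is then quantified and normalised to vehicle-only controls.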

[15] = NCI Yeast Anticancer Drug Screen. Data for the sgs1 strain (AID 173);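 also: 0% = growth of vehicle-only control cultures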; conditions: S. cerevisiae sgs1 mutant, stronger effect = higher value
Procedure, shortened: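 A genetically defined yeast mutant is incubated with the test compound, and its growth is compared to that of the same strain given vehicle.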

[16] = NCI Yeast Anticancer Drug Screen. Data for the rad18 strain (AID 177); conditions: S. cerevisiae rad18 mutant growth inhibition, stronger effect = higher value
Procedure, shortened: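 Measured value is growth inhibition of a yeast strain bearing a DNA repair alteration, referenced to vehicle-treated cells.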

[17] = at 5.0 µM (retest, dose inferred, filed as 0.5)
[18] = at 50.0 µM (retest, dose inferred, filed as 5.0)

O=C1CSc2cc([N+](=O)[O-])ccc2N1
growth inhibition ([1]; at 1.2 µM): 4% | growth inhibition ([1]; at 3.7 µM): 12% | growth inhibition ([1]; at 11.0 µM): 5% | growth inhibition ([1]; at 33.0 µM): 18% | growth inhibition ([1]; at 100.0 µM): -20% | growth inhibition ([2]; at 1.2 µM): -9% | growth inhibition ([2]; at 3.7 µM): 3% | growth inhibition ([2]; at 11.0 µM): -4% | growth inhibition ([2]; at 33.0 µM): 3% | growth inhibition ([2]; at 100.0 µM): -6% | growth inhibition ([3]; at 1.2 µM): 0% | growth inhibition ([3]; at 3.7 µM): 3% | growth inhibition ([3]; at 11.0 µM): -3% | growth inhibition ([3]; at 33.0 µM): -8% | growth inhibition ([3]; at 100.0 µM): 3% | growth inhibition ([4]; at 1.2 µM): -20% | growth inhibition ([4]; at 3.7 µM): -6% | growth inhibition [4, 17]: -1% | growth inhibition ([4]; at 11.0 µM): -22% | growth inhibition ([4]; at 33.0 µM): -18% | growth inhibition [4, 18]: -14% | growth inhibition ([4]; at 50.0 µM): 21.1% | growth inhibition ([4]; at 100.0 µM): -17% | growth inhibition ([5]; at 1.2 µM): -4% | growth inhibition ([5]; at 3.7 µM): -5% | growth inhibition [5, 17]: -31% | growth inhibition ([5]; at 11.0 µM): -10% | growth inhibition ([5]; at 33.0 µM): -21% | growth inhibition [5, 18]: -12% | growth inhibition ([5]; at 50.0 µM): -18.1% | growth inhibition ([5]; at 100.0 µM): -22% | growth inhibition ([6]; at 1.2 µM): -16% | growth inhibition ([6]; at 3.7 µM): -7% | growth inhibition ([6]; at 11.0 µM): -6% | growth inhibition ([6]; at 33.0 µM): -10% | growth inhibition ([6]; at 100.0 µM): -11% | growth inhibition [7, 17]: -14% | growth inhibition [7, 18]: -14% | growth inhibition ([7]; at 50.0 µM): -11% | growth inhibition ([8]; at 1.2 µM): -3% | growth inhibition ([8]; at 3.7 µM): -14% | growth inhibition ([8]; at 11.0 µM): -8% | growth inhibition ([8]; at 33.0 µM): -19% | growth inhibition ([8]; at 100.0 µM): -13% | growth inhibition [9, 17]: 23% | growth inhibition [9, 18]: 27% | growth inhibition ([9]; at 50.0 µM): 22.4% | growth inhibition ([10]; at 1.2 µM): 8% | growth inhibition ([10]; at 3.7 µM): 9% | growth inhibition [10, 17]: 0% | growth inhibition ([10]; at 11.0 µM): 23% | growth inhibition ([10]; at 33.0 µM): 74% (active) | growth inhibition [10, 18]: 79% (active) | growth inhibition ([10]; at 50.0 µM): 70.2% (active) | growth inhibition ([10]; at 100.0 µM): 91% (active) | growth inhibition ([11]; at 1.2 µM): 19% | growth inhibition ([11]; at 3.7 µM): 23% | growth inhibition ([11]; at 11.0 µM): 14% | growth inhibition ([11]; at 33.0 µM): 21% | growth inhibition ([11]; at 100.0 µM): 4% | growth inhibition ([12]; at 1.2 µM): 18% | growth inhibition ([12]; at 3.7 µM): 5% | growth inhibition ([12]; at 11.0 µM): 6% | growth inhibition ([12]; at 33.0 µM): 0% | growth inhibition ([12]; at 100.0 µM): -22% | growth inhibition [13, 17]: -15% | growth inhibition [13, 18]: -2% | growth inhibition ([13]; at 50.0 µM): -5.25%

Cc1c(C(=O)C(=O)c2ccccc2)c(C)c(C(=O)C(=O)c2ccccc2)c(C)c1C(=O)C(=O)c1ccccc1
growth inhibition ([14]; at 1.2 µM): -4% | growth inhibition ([14]; at 3.7 µM): -5% | growth inhibition ([14]; at 11.0 µM): -7% | growth inhibition ([14]; at 33.0 µM): -17% | growth inhibition ([14]; at 100.0 µM): -14% | growth inhibition ([2]; at 1.2 µM): 0% | growth inhibition ([2]; at 3.7 µM): -1% | growth inhibition ([2]; at 11.0 µM): -3% | growth inhibition ([2]; at 33.0 µM): -5% | growth inhibition ([2]; at 100.0 µM): -17% | growth inhibition ([3]; at 1.2 µM): -2% | growth inhibition ([3]; at 3.7 µM): -2% | growth inhibition ([3]; at 11.0 µM): -5% | growth inhibition ([3]; at 33.0 µM): -21% | growth inhibition ([3]; at 100.0 µM): -9% | growth inhibition ([4]; at 1.2 µM): -11% | growth inhibition ([4]; at 3.7 µM): -21% | growth inhibition [4, 17]: 11% | growth inhibition ([4]; at 11.0 µM): -29% | growth inhibition ([4]; at 33.0 µM): -12% | growth inhibition [4, 18]: 86% (active) | growth inhibition ([4]; at 50.0 µM): 54.1% | growth inhibition ([4]; at 100.0 µM): -19% | growth inhibition ([5]; at 1.2 µM): -2% | growth inhibition ([5]; at 3.7 µM): 1% | growth inhibition [5, 17]: 18% | growth inhibition ([5]; at 11.0 µM): -1% | growth inhibition ([5]; at 33.0 µM): -3% | growth inhibition [5, 18]: 90% (active) | growth inhibition ([5]; at 50.0 µM): 61.4% | growth inhibition ([5]; at 100.0 µM): -11% | growth inhibition ([6]; at 1.2 µM): -2% | growth inhibition ([6]; at 3.7 µM): -3% | growth inhibition ([6]; at 11.0 µM): -4% | growth inhibition ([6]; at 33.0 µM): -8% | growth inhibition ([6]; at 100.0 µM): -13% | growth inhibition ([8]; at 1.2 µM): 1% | growth inhibition ([8]; at 3.7 µM): -5% | growth inhibition ([8]; at 11.0 µM): -5% | growth inhibition ([8]; at 33.0 µM): -10% | growth inhibition ([8]; at 100.0 µM): -13% | growth inhibition [9, 17]: 94% (active) | growth inhibition [9, 18]: 84% (active) | growth inhibition ([9]; at 50.0 µM): 63.1% | growth inhibition ([10]; at 1.2 µM): -2% | growth inhibition ([10]; at 3.7 µM): 0% | growth inhibition [10, 17]: 97% (active) | growth inhibition ([10]; at 11.0 µM): -2% | growth inhibition ([10]; at 33.0 µM): -8% | growth inhibition [10, 18]: 91% (active) | growth inhibition ([10]; at 50.0 µM): 56.4% | growth inhibition ([10]; at 100.0 µM): -16% | growth inhibition ([11]; at 1.2 µM): -3% | growth inhibition ([11]; at 3.7 µM): -1% | growth inhibition ([11]; at 11.0 µM): -4% | growth inhibition ([11]; at 33.0 µM): -6% | growth inhibition ([11]; at 100.0 µM): -10% | growth inhibition ([15]; at 1.2 µM): 0% | growth inhibition ([15]; at 3.7 µM): 0% | growth inhibition ([15]; at 11.0 µM): -4% | growth inhibition ([15]; at 33.0 µM): -5% | growth inhibition ([15]; at 100.0 µM): -13% | growth inhibition [13, 17]: 9% | growth inhibition [13, 18]: 87% (active) | growth inhibition ([13]; at 50.0 µM): 72.5% (active) | growth inhibition ([16]; at 1.2 µM): -3% | growth inhibition ([16]; at 3.7 µM): -4% | growth inhibition ([16]; at 11.0 µM): -6% | growth inhibition ([16]; at 33.0 µM): -13% | growth inhibition ([16]; at 100.0 µM): -20%

CN(C)CCn1c2c3ccccc3ccc2c2oc(=O)c3ccccc3c21
growth inhibition ([14]; at 1.2 µM): 24% | growth inhibition ([14]; at 3.7 µM): 21% | growth inhibition ([14]; at 11.0 µM): 94% (active) | growth inhibition ([14]; at 33.0 µM): 98% (active) | growth inhibition ([14]; at 100.0 µM): 97% (active) | growth inhibition ([2]; at 1.2 µM): 19% | growth inhibition ([2]; at 3.7 µM): 54% | growth inhibition ([2]; at 11.0 µM): 94% (active) | growth inhibition ([2]; at 33.0 µM): 97% (active) | growth inhibition ([2]; at 100.0 µM): 94% (active) | growth inhibition ([3]; at 1.2 µM): -7% | growth inhibition ([3]; at 3.7 µM): 10% | growth inhibition ([3]; at 11.0 µM): 49% | growth inhibition ([3]; at 33.0 µM): 96% (active) | growth inhibition ([3]; at 100.0 µM): 93% (active) | growth inhibition ([4]; at 1.2 µM): 21% | growth inhibition ([4]; at 3.7 µM): 51% | growth inhibition [4, 17]: 52% | growth inhibition ([4]; at 11.0 µM): 93% (active) | growth inhibition ([4]; at 33.0 µM): 97% (active) | growth inhibition [4, 18]: 95% (active) | growth inhibition ([4]; at 50.0 µM): 86.5% (active) | growth inhibition ([4]; at 100.0 µM): 92% (active) | growth inhibition ([5]; at 1.2 µM): 17% | growth inhibition ([5]; at 3.7 µM): 12% | growth inhibition [5, 17]: -12% | growth inhibition ([5]; at 11.0 µM): 40% | growth inhibition ([5]; at 33.0 µM): 95% (active) | growth inhibition [5, 18]: 98% (active) | growth inhibition ([5]; at 50.0 µM): 88.3% (active)
